Measured values published in PubChem BioAssay (Tox21).
Calls of active or inactive are those of the source. Where a call stands in place of a potency, no number is given. Calls follow the shape of the dose curve; as a rule, active = well fitted activation curve with a large enough effect in the repeat runs; inconclusive = weak or mixed curves; inactive = flat fitted curve, though single readings scatter.

test: A CellTox Green Cytotoxicity Assay to monitor cytotoxicity in HepG2 cells - 0 hour (AID 1224882); conditions: CellTox Green fluorescence; series mostly up to 76.8 µM; also: nearly all actives have a fitted effect of over 35% in size
Excerpt: National Center for Advancing Translational Sciences [NCATS]
NIH Chemical Genomics Center [NCGC]
U.S. Environmental Protection Agency [EPA]
National Institutes of Environmental Health Sciences [NIEHS]
National Toxicology Program [NTP]
Cell-based models are critical for drug discovery. Determining the natural cytotoxic effects resulting from test compounds is an essential research activity. A CellTox Green Cytotoxicity Assay to monitor cytotoxicity in real time of continues cell culture during 40 hours of the compound treatment was used to screen Tox21 10K library compounds in HepG2 cells. CellTox Green Cytotoxicity Assay is a nonlytic, homogeneous, biofluorescent method to measure cytotoxicity in cell culture after experimental manipulation. The assay system uses a proprietary asymmetric cyanine dye that is excluded from viable cells but preferentially stains the dead cell's DNA. […] Viable cells produce no appreciable increases in fluorescence. Therefore, the fluorescence signal produced by the binding interaction with dead cell DNA is proportional to cytotoxicity.
The mixture of HepG2 cell suspension and reagents were dispensed at 600cells/6 ul/well in 1536-well tissue culture treated black solid bottom plates using a Multidrop dispenser. After the assay plates were incubated at a 37 C/5% CO2 incubator for 5 hours, 23 nL of compounds dissolved in DMSO, positive and negative controls was transferred to the assay plate by a pintool work station. The plates were incubated at 37 C for 40 hours. The fluorescence intensity were measured at 0h, 8h, 16h, 24h, 32h and 40h time points using ViewLux plate reader during compound treatment.

Q: Which Potency does the source give for Clc1ccccc1-c1nnc(-c2ccccc2Cl)nn1 here?
A: inactive

Q: Which Potency does the source give for CCNCC here?
A: inactive

Q: Which Potency does the source give for CC(C)=CC1C(C(=O)OCN2C(=O)C3=C(CCCC3)C2=O)C1(C)C (stereo not given) here?
A: inactive

Q: For CCCCSP(=O)(SCCCC)SCCCC, which Potency is on record?
A: inactive

Q: Which Potency does the source give for ClC(Cl)=C(Cl)C(Cl)=C(Cl)Cl here?
A: inactive

Q: Which Potency does the source give for Cc1cc(Cl)ccc1N=CN(C)C here?
A: inactive

Q: With CCC(=O)Nc1ccc(Cl)c(Cl)c1 as the compound, how does the Potency read?
A: inactive

Q: For CCC1(c2ccc(N)cc2)CCC(=O)NC1=O (stereo not given), which Potency is on record?
A: inactive

Q: Which Potency does the source give for [CH3][Sn]([Cl])([Cl])[Cl] here?
A: inactive

Q: For O=[N+]([O-])c1ccc(Cl)c([N+](=O)[O-])c1, which Potency is on record?
A: inactive

Q: With CC(C)CON=O as the compound, how does the Potency read?
A: inactive

Q: For CCOP(=S)(OCC)SCn1c(=O)oc2cc(Cl)ccc21, which Potency is on record?
A: inactive

Q: With Clc1cccc(C(Cl)(Cl)Cl)n1 as the compound, how does the Potency read?
A: inactive

Q: For Oc1ccc(Cl)cc1Cc1ccccc1, which Potency is on record?
A: inactive

Q: For NN=C(N)N, which Potency is on record?
A: inactive

Q: For c1ccc2c(c1)Nc1ccccc1S2, which Potency is on record?
A: inactive

Q: Which Potency does the source give for CCOP(=S)(OCC)SCSC(C)(C)C here?
A: inactive

Q: For CCCCOC(=O)COC(=O)c1ccccc1C(=O)OCCCC, which Potency is on record?
A: inactive

Q: With C[N+](C)(C)CC(=O)[O-] as the compound, how does the Potency read?
A: inactive

Q: With CCN(CC)C(=O)C(C)Oc1cccc2ccccc12 (stereo not given) as the compound, how does the Potency read?
A: inactive

Q: For COP(=S)(OC)Oc1ccc(S(=O)(=O)N(C)C)cc1, which Potency is on record?
A: inactive

Q: Which Potency does the source give for Cn1c(-c2ccccc2)cc(-c2ccccc2)[n+]1C here?
A: inactive

Q: Which Potency does the source give for CC(C)(C#N)N=NC(C)(C)C#N here?
A: inactive

Q: Which Potency does the source give for CNC(=O)CSP(=S)(OC)OC here?
A: inactive

Q: For Cl, which Potency is on record?
A: inactive

Q: For CC(C)COC(=O)c1ccccc1C(=O)OCC(C)C, which Potency is on record?
A: inactive

Q: For C[C@]12CC[C@H]3[C@@H](CCC4=CC(=O)CC[C@@H]43)[C@@H]1CC[C@@H]2O, which Potency is on record?
A: inactive

Q: For O=C1Nc2ccc(Cl)cc2C(c2ccccc2)=NC1O (stereo not given), which Potency is on record?
A: inactive

Q: With NC(=O)CN1CCCC1=O as the compound, how does the Potency read?
A: inactive

Q: With CC(C)(O)C#N as the compound, how does the Potency read?
A: inactive

Q: With Cc1cccc(N=Nc2ccc(N(C)C)cc2)c1 as the compound, how does the Potency read?
A: inactive

Q: For CC(C)Nc1ccc(Nc2ccccc2)cc1, which Potency is on record?
A: inactive

Q: For C[N+](C)(C)CC(=O)O, which Potency is on record?
A: inactive

Q: With CC(C)(O)C(=O)Nc1ccc([N+](=O)[O-])c(C(F)(F)F)c1 as the compound, how does the Potency read?
A: inactive

Q: For CCCCCCCC[N+](C)(CCCCCCCC)CCCCCCCC, which Potency is on record?
A: inactive

Q: For COC(=O)Nc1nc2ccccc2[nH]1, which Potency is on record?
A: inactive

Q: For Cc1ccc(N=CN(C)C=Nc2ccc(C)cc2C)c(C)c1, which Potency is on record?
A: inactive

Q: Which Potency does the source give for CS(=O)(=O)NC(=O)c1cc(Oc2ccc(C(F)(F)F)cc2Cl)ccc1[N+](=O)[O-] here?
A: inactive

Q: For ClCC(Cl)CCl, which Potency is on record?
A: inactive

Q: With CCNc1nc(Cl)nc(NC(C)(C)C#N)n1 as the compound, how does the Potency read?
A: inactive
